The source made the active and inactive calls.
Columns and labels:
[1] = E. coli DRC41 culture turbidity changes, primary screen, E. coli filamentation inducer project, strain DRC41, OD650, 48 h (AID 1152);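 note: E. coli MC1000 strain DRC41 lacking acrAB efflux pump and sulA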; settings: E. coli DRC41 (acrAB sulA), higher = more signal, called active from +8 up or from −8 down
[2] = small-molecule binders of probe aLefty1, primary screen, biochemical, small-molecule microarray, 635/667 nm fluorescence (AID 1153); settings: higher = more signal;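 note: score merges spot fluorescence with signal-to-noise ratio from the scanned slide images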
[3] = PSAC antagonists in infected red cells, primary screen, cell-based, P. falciparum Indochina, OD700, 1 h (AID 1154); settings: P. falciparum Indochina infected RBC osmotic lysis, higher = more signal, called active from +8 up or from −8 down
[4] = PSAC antagonists in infected red cells, primary screen, cell-based, P. falciparum Indochina, OD700, 2 h (AID 1155);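 note: lysis reports solute entry through the parasite surface anion channel PSAC; channel blockers reduce lysis of infected cells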; settings: P. falciparum Indochina infected erythrocytes, osmotic lysis OD700; higher = more signal, called active from +8 up or from −8 down
[5] = osmotic lysis modulators in infected erythrocytes, primary screen, PSAC antagonist project, cell-based, P. falciparum Indochina, OD700, 3 h (AID 1156); settings: higher = more signal, called active from +8 up or from −8 down
[6] = PSAC antagonists in infected red cells, primary screen, cell-based, P. falciparum Indochina, OD700, 18 h (AID 1157); settings: P. falciparum Indochina infected erythrocytes, osmotic lysis OD700, 18 h; higher = more signal, called active from +8 up or from −8 down
[7] = modulators of S6 phosphorylation in cells, primary screen, cell-based, A549, cytoblot, luminescence, serum-stimulated (AID 1158); settings: A549 phospho-S6 cytoblot, 5 h, higher = more signal;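 note: serum-stimulated A549 lung adenocarcinoma cells; signal is phosphorylated S6 detected by cytoblot immunostaining with HRP secondary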
[8] = molecular target: NADPH oxidase 2 (Homo sapiens) (UniProt P04839); experiment: NOX2-dependent H2O2 signal modulators, primary screen, NOX inhibitor project, cell-based, HEK293-NOX2, PMA-stimulated, Amplex Red fluorescence (AID 1159); settings: 45 min, higher = more signal, called active from +8 up or from −8 down; note: test concentration not given here
NADPH oxidase 2 (Homo sapiens), sequence (P04839 whole entry, looked up): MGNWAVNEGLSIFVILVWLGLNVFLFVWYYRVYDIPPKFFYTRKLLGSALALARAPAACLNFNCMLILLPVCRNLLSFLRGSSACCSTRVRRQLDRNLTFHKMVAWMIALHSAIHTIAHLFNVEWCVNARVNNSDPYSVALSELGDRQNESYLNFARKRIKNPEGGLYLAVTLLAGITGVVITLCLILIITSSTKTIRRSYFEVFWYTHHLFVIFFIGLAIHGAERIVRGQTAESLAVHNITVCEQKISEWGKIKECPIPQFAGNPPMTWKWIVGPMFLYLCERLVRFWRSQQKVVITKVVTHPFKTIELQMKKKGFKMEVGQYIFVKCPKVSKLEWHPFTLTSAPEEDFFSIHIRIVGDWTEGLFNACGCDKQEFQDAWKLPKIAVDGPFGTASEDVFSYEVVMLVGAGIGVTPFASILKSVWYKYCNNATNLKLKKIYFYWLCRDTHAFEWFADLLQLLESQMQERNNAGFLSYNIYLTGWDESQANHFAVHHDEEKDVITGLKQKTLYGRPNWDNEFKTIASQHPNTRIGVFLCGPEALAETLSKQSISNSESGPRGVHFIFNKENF

[9] = molecular target: NADPH oxidase 4 (Homo sapiens) (UniProt Q9NPH5); experiment: NOX4-dependent H2O2 signal modulators, primary screen, NOX inhibitor project, cell-based, HEK293-NOX4, tetracycline-induced, Amplex Red fluorescence (AID 1160); settings: 45 min, higher = more signal, called active from +8 up or from −8 down
NADPH oxidase 4 (Homo sapiens), sequence (Q9NPH5 whole entry, looked up): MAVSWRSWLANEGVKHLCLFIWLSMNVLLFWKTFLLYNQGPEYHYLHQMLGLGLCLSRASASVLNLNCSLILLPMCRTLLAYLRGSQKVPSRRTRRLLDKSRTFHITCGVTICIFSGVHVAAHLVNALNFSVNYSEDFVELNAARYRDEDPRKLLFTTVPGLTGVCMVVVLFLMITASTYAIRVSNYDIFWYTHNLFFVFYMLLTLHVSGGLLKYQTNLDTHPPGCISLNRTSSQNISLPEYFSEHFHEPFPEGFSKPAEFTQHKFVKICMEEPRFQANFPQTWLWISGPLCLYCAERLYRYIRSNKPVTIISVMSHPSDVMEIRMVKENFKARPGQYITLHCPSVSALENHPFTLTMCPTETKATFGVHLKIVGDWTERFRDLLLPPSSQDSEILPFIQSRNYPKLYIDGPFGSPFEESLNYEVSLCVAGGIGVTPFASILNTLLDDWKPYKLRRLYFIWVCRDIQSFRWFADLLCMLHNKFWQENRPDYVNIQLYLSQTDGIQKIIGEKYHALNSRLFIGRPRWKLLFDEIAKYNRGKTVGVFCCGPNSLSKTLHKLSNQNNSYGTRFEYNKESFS

[10] = molecular target: NADPH oxidase 5 (Homo sapiens) (UniProt Q96PH1); experiment: NOX5-dependent H2O2 signal modulators, primary screen, NOX inhibitor project, cell-based, HEK293-NOX5, Amplex Red fluorescence (AID 1161); settings: HEK293-NOX5, ionomycin, 45 min, higher = more signal
NADPH oxidase 5 (Homo sapiens), sequence (Q96PH1 whole entry, looked up): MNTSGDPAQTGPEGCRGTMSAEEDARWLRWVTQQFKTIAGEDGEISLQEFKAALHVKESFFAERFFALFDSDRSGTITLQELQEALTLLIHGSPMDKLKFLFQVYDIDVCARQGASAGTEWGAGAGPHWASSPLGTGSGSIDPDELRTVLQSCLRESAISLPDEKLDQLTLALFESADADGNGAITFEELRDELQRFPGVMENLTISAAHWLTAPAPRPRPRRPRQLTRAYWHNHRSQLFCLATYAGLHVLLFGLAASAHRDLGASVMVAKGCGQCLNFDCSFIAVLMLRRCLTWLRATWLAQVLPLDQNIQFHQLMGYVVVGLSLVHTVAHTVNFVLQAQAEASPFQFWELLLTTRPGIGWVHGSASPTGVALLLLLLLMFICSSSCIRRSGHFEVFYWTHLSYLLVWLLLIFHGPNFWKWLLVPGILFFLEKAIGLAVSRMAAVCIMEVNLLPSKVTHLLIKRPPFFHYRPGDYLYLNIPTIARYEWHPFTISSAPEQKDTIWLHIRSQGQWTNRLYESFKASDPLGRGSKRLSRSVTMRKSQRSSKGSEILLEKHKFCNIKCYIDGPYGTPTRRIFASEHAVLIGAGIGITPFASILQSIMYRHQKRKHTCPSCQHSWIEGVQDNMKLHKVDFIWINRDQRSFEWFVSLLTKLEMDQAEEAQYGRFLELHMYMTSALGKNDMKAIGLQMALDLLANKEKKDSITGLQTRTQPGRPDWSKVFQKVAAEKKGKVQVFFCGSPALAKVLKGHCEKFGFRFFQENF

[11] = A549 cell viability effects, profiling panel, calcein-AM fluorescence, 48 h, basal (AID 1162); settings: higher = more signal; note: test concentration not given here
[12] = adipocyte viability effects, profiling panel, cell-based, 3T3-L1 adipocytes, calcein-AM fluorescence, 48 h, basal (AID 1163); settings: 3T3-L1 adipocytes viability, higher = more signal; note: test concentration not given here
[13] = HepG2 cell viability effects, profiling panel, calcein-AM fluorescence, 48 h, basal (AID 1164); settings: higher = more signal; note: test concentration not given here
[14] = MM1S cell viability effects, profiling panel, calcein-AM fluorescence, 48 h, basal (AID 1165); settings: higher = more signal;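 note: viability of MM1S multiple myeloma cells under basal unstimulated conditions; test concentration not given here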
[15] = basal RPMI8226 viability, no added stimulus, profiling panel, cell-based, calcein-AM fluorescence, 48 h, PK04 Diversity Set (AID 1166); settings: RPMI8226 myeloma viability, higher = more signal;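 note: cells grown under basal conditions without added stimulus; test concentration not given here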
[16] = basal HepG2 mitochondrial membrane potential changes, profiling panel, cell-based, JC-1 fluorescence, 24 h, 100 nL compound (AID 1167); settings: higher = more signal; note: test concentration not given here
[17] = basal 3T3-L1 adipocyte mitochondrial potential changes, profiling panel, cell-based, JC-1 fluorescence, 3T3-L1 adipocytes, 24 h, 100 nL compound (AID 1168); settings: JC-1 mitochondrial fluorescence, higher = more signal, called active from +8 up or from −8 down; note: test concentration not given here
[18] = basal RPMI8226 mitochondrial membrane potential changes, profiling panel, cell-based, JC-1 fluorescence, 24 h, 100 nL compound (AID 1169); settings: RPMI8226 myeloma, JC-1 mitochondrial potential fluorescence, higher = more signal; note: test concentration not given here
[19] = basal MM1S mitochondrial membrane potential changes, profiling panel, cell-based, JC-1 fluorescence, 24 h, 100 nL compound (AID 1170); settings: higher = more signal; note: test concentration not given here
[20] = A549 lung cancer cell viability effects, profiling panel, resazurin fluorescence, 24 h, PK04 Diversity Set (AID 1171); settings: higher = more signal, called active from +8 up or from −8 down; note: test concentration not given here

SMILES | z-score [1] | composite z-score [2] | z-score [3] | z-score [4] | z-score [5] | z-score [6] | z-score [7] | z-score [8] | z-score [9] | z-score [10] | z-score [11] | z-score [12] | z-score [13] | z-score [14] | z-score [15] | z-score [16] | z-score [17] | z-score [18] | z-score [19] | z-score [20]
O=C1[C@H]2[C@H]3[C@H](O)[C@H](O)CC(=NOC[C@@H](O)COCc4ccco4)[C@@H]3CC[C@H]2C(=O)N1c1ccc(F)cc1F | -0.0233 (inactive) | -0.639 | 2.3 (inactive) | 0.537 (inactive) | 1.67 (inactive) | 0.405 (inactive) | -0.51 | -1.37 (inactive) | 0.523 (inactive) | -0.579 | -0.2 | 0.165 | -1.22 | 0.136 | -1.11 | 0.42 | -0.116 (inactive) | -0.0126 | -0.221 | 0.24 (inactive)
COC(=O)CC=C[C@@H](C)[C@@H](C=NO[C@@H](C)c1cc(-c2c(C)cc(C)cc2C)no1)OC | -1.45 (inactive) | 0.0004 | 3.39 (inactive) | -0.032 (inactive) | 0.505 (inactive) | -1.37 (inactive) | 2.15 | -1.04 (inactive) | -0.771 (inactive) | -3.87 | -0.542 | 1.05 | -0.618 | 0.0635 | -0.466 | -1.13 | -0.613 (inactive) | -0.549 | -1.19 | 0.16 (inactive)
CN(C)CCCNC(=O)[C@@H]1c2ccccc2C(=O)N(Cc2ccccc2)[C@H]1c1ccc(CO)cc1 | 0.346 (inactive) | -0.163 | 2.98 (inactive) | 0.604 (inactive) | 2.64 (inactive) | 0.33 (inactive) | -0.25 | -1.11 (inactive) | 1.02 (inactive) | -0.911 | 2.34 | 0.917 | 1.31 | -0.0214 | 0.932 | 1.89 | 0.418 (inactive) | 0.0996 | 0.108 | 0.534 (inactive)
CCc1cc2c(nc1CC)CCN(CCC(C)=NO[C@@H](C)c1cc(-c3c(C)cc(C)cc3C)no1)C2 | 0.187 (inactive) | -0.192 | 4.75 (inactive) | 0.445 (inactive) | 1.41 (inactive) | 0.514 (inactive) | 0.549 | -2.21 (inactive) | -0.321 (inactive) | -2.75 | 1.9 | 0.704 | 1.48 | -2.96 | -1.59 | 5.47 | 0.0344 (inactive) | 0.0876 | -0.769 | 0.323 (inactive)
O=C1C[C@@H](O)[C@@H](O)[C@@H]2[C@@H]3C(=O)N(Cc4ccc5c(c4)OCO5)C(=O)[C@@H]3CC[C@@H]12 | 0.306 (inactive) | -0.103 | 4.63 (inactive) | 0.632 (inactive) | 0.311 (inactive) | 0.182 (inactive) | -0.352 | 0.323 (inactive) | -0.209 (inactive) | -0.246 | 0.254 | 0.797 | 0.0538 | 0.339 | -0.205 | -0.32 | -0.409 (inactive) | -0.893 | 0.358 | -0.14 (inactive)
CC(C)=C1C(=O)C(c2ccccc2)=C2CN3C(=O)N(CCc4ccccc4)C(=O)[C@]3(Cc3ccc(F)cc3)[C@H]21 | -2.71 (inactive) | 0.318 | 20.9 (active) | 4.68 (inactive) | 1.48 (inactive) | 0.813 (inactive) | -0.51 | -0.578 (inactive) | -1.03 (inactive) | -1.11 | -0.751 | -0.0154 | -0.435 | -0.871 | -0.975 | 1.07 | -1.68 (inactive) | -0.0557 | -0.339 | 0.0406 (inactive)
O=C1O[C@@H](c2ccccc2)[C@@H](c2ccccc2)N2[C@@H](c3ccc(OCCO)cc3)[C@]3(C(=O)Nc4ccc(C#CCCO)cc43)[C@@H](C(=O)N3CCCCCCC3)[C@H]12 | 0.974 (inactive) | 2.79 | 4.33 (inactive) | 1.27 (inactive) | 0.526 (inactive) | 0.737 (inactive) | -0.178 | 1.6 (inactive) | 0.824 (inactive) | 1.08 | 0.819 | 1.02 | 0.874 | 0.206 | 0.269 | 0.523 | -0.564 (inactive) | -0.974 | -0.399 | 0.932 (inactive)
CCOC(=O)[C@H](CC(C)C)NC(=O)CCC1CC(OC(=O)NCc2cccc3ccccc23)CC2(CCCC(COC(=O)NCCN3CCOCC3)O2)O1 (stereo not given in full) | -2.17 (inactive) | -0.275 | -0.839 (inactive) | -0.655 (inactive) | -2.08 (inactive) | -0.709 (inactive) | 0.0369 | 0.428 (inactive) | 0.647 (inactive) | -0.0177 | 0.609 | 0.0174 | -0.667 | 0.109 | -0.275 | -0.084 | -1.16 (inactive) | -0.268 | -0.166 | 1.29 (inactive)

Source: PubChem BioAssay
